Laboratory results taken from PubChem BioAssay (NCATS).
Inconclusive results are not listed. Activity calls are given as the source filed them. Unless noted, calls come from the whole dose curve; as a rule, active = well fitted curve in the direction sought with a large enough effect; inconclusive = small, poorly fitted or top-dose-only effect, or another doubt; inactive = no such curve, though single readings can be large; an effect the other way counts as inactive or inconclusive.

Legend:
[1] = biological target: Thyrotropin-releasing hormone receptor (Homo sapiens) (UniProt P34981); experiment: qHTS for Small Molecule Agonists and Allosteric Enhancers of Human TRH Receptor: Validation Screen for Agonists (AID 493127;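 active = calcium activation more than 3 SD above the typical response in the agonist read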;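 note: intracellular calcium rise by fluo-8 fluorescence before TRH EC20 addition; 0% is about no effect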); settings: TRH receptor agonist cell assay; at 2 µM; stronger effect = higher value
Chain of Thyrotropin-releasing hormone receptor (Homo sapiens) (P34981 whole entry, looked up): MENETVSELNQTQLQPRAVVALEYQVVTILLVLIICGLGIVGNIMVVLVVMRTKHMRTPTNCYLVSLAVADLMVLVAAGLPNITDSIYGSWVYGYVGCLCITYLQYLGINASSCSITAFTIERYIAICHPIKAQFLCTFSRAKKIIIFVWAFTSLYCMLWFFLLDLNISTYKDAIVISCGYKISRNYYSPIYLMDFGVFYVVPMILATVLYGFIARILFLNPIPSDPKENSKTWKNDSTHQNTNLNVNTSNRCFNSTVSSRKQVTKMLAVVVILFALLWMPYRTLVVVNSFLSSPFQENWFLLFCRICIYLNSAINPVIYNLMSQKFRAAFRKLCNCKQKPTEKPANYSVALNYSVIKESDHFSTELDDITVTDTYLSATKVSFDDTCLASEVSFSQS
Summary of the method: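 TRHR-expressing cells were plated overnight in serum-containing medium, then loaded with fluo-8 calcium dye at room temperature for 30 min–1.5 h. After a 10 s baseline, compound was pin-transferred and calcium fluorescence (ex 480/em 530) read kinetically for agonist response.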

[2] = Nrf2 qHTS screen for inhibitors: Validation (AID 493153; active = well fitted inhibition curve with a large enough effect in the main read-out, with a control signal flat, not every such curve was filed as active); settings: A549 ARE-Fluc reporter, 18-24 h; Potency: luciferase luminescence; viability change: measured here: cytotoxicity max response; luciferase luminescence, at 46.1 µM (top of the series)
Summary of the method: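 A549 cells carrying an ARE-driven firefly luciferase reporter, in 5% FBS OPTI-MEM, were treated with compounds in concentration-response for 18-24 h at 37°C. Viability was read by CellTiter-Fluor fluorescence, then Nrf2 activity by luciferase luminescence.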

[3] = Validation screen for small molecules that induce DNA re-replication in SW480 colon adenocarcinoma cells (AID 504364); settings: DNA re-replication phenotype (high-content imaging); series mostly up to 46.1 µM; note: 0% is about no effect
Summary of the method: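 SW480 cells seeded at 250 per well were exposed to compound or DMSO for 48 hr at 37 C, 5% CO2, then stained with Hoechst for 40 min. DNA content per nucleus was imaged (405 nm ex, 500-530 nm em).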

[4] = biological target: Peptidyl-prolyl cis-trans isomerase NIMA-interacting 1 (Homo sapiens) (UniProt Q13526); experiment: qHTS Validation Assay to Find Inhibitors of Pin1 (AID 504536; active = well fitted inhibition curve with a large enough effect in the polarisation, with a control signal flat, not every such curve was filed as active; the % refers to the polarisation; note: potency is the fitted concentration of half-maximal effect); settings: Pin1 fluorescence polarization peptide binding assay; series mostly up to 57.5 µM
Chain of Peptidyl-prolyl cis-trans isomerase NIMA-interacting 1 (Homo sapiens) (Q13526 whole entry, looked up): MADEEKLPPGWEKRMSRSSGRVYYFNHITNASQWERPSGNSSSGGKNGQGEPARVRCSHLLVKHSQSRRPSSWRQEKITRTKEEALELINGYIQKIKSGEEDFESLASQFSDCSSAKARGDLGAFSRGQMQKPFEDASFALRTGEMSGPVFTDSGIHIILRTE
Summary of the method: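 Fluorescence polarization competition: compounds (titration) displace HiFluor-488-labeled Pin1-1b peptide from Pin1 (0.3 uM final) in pH 7.5 HEPES buffer with DTT, 10 min at room temperature; %Activity normalized to no-enzyme wells, curves fitted.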

[5] = Inducers of the Endoplasmic Reticulum Stress Response (ERSR) in human glioma: Validation (AID 504836); settings: human glioma cells, ER stress response reporter; series mostly up to 38.3 µM; note: 0% is about no effect
Summary of the method: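 ERSR induction read as luciferase luminescence (Bright-Glo, 10 min at room temperature) in stably transfected human U87-MG glioma cells exposed to compounds for 16 h, using GRP78 as sensor.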

[6] = biological target: Ubiquitin carboxyl-terminal hydrolase 1 (Homo sapiens) (UniProt O94782); experiment: Inhibitors of USP1/UAF1: Pilot qHTS (AID 504865); settings: purified USP1/UAF1, Ub-rhodamine cleavage fluorescence; series mostly up to 114 µM; note: nearly all actives have a fitted effect of over 35% in size; note: potency is the fitted concentration of half-maximal effect
Chain of Ubiquitin carboxyl-terminal hydrolase 1 (Homo sapiens) (O94782 whole entry, looked up): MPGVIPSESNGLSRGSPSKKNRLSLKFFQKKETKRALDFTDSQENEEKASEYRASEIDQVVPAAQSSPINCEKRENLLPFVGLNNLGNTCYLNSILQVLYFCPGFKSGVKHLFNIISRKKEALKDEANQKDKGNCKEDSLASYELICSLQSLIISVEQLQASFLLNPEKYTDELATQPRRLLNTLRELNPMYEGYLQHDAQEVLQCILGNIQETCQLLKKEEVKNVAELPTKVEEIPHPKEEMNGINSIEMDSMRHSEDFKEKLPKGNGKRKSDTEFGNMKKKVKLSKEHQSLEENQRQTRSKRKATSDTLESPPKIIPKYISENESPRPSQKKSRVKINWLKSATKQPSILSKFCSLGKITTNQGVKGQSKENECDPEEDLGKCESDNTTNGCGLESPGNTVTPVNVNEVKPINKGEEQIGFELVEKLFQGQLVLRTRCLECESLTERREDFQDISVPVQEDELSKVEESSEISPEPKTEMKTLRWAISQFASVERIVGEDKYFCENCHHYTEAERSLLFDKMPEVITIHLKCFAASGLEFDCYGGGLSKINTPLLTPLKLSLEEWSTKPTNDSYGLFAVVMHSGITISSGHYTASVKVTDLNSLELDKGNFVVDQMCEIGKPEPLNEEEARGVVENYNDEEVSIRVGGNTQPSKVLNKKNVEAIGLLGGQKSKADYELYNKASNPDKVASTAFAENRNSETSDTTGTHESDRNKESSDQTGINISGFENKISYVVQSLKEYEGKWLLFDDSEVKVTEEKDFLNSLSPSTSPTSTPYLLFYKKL
Summary of the method: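 1nM USP1/UAF1 + cpd, 15 min RT; start w/ Ub-Rho 150nM final; kinetic FL 480/540 nm, 6 reads q60 s. Buffer 50mM HEPES pH 7.8, 0.5mM EDTA, 1mM TCEP, 0.01% Tween-20, 0.1 mg/ml BSA.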

[7] = qHTS for Inhibitors of ATXN expression: Validation of Cytotoxic Assay (AID 588349); settings: cytotoxicity counter-screen for ATXN expression inhibitors, cell viability; series mostly up to 57.1 µM; note: % is set by controls: 0 for no effect and ±100 for the full control effect
Summary of the method: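 HEK293 cells were dosed with titrated compounds for 72 hr at 37 degrees C. Viability was read by CellTiter Glo luminescence, with intracellular ATP as the marker of cell survival.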

[8] = qHTS for Inhibitors of ATXN expression: Validation (AID 588378); settings: cell-based ATXN2 expression reporter assay, luminescence; series mostly up to 57.1 µM; note: nearly all actives have a fitted effect of over 75% in size; note: potency is the fitted concentration of half-maximal effect
Summary of the method: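 Cells: HEK293-ATXN2-FFLuc, phenol-red free DMEM, 2 h attachment. Compound pin-transfer, 24 h, 37 degrees C, 5% CO2. CellTiter-Fluor 30 min, Ex405/Em525; Bright-Glo 5 min, luminescence 2 s exposure.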

[9] = qHTS for Inhibitors of Cell Surface uPA Generation: Validation Assay (AID 493164); settings: mouse cells, plasminogen activation; series mostly up to 38.3 µM;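 note: RAW 264.7 macrophage cells exposed to compound for 18 h; 0% is about no effect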
Summary of the method: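 RAW 264.7, 4000 cells/well, o/n plating; cpd 7-pt 1:5 dilution 2.45 nM–38.3 uM final; 18 h, 37 C/5% CO2; ATP-Lite, 5 s luminescence exposure.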

[10] = biological target: Galactokinase (Homo sapiens) (UniProt P51570); experiment: qHTS Validation Assay for Inhibitors of Human Galactokinase (GALK) (AID 493189); settings: purified human GALK enzyme activity, qHTS 7-point titration; series mostly up to 57.5 µM; note: 0% is about no effect
Chain of Galactokinase (Homo sapiens) (P51570 whole entry, looked up): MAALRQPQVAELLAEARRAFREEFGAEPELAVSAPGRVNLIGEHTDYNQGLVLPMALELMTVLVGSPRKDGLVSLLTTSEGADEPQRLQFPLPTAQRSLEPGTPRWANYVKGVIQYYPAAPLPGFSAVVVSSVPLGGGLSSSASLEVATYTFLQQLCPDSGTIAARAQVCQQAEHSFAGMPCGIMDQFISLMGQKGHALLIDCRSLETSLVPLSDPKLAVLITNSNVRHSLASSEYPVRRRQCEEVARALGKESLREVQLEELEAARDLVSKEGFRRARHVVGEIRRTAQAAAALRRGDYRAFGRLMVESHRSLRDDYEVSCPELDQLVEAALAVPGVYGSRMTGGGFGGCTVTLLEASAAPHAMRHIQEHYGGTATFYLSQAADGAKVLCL
Summary of the method: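 Luminescence from leftover ATP (Kinase-Glo Plus, 10 min) served as read-out after a 1 h room-temperature reaction of 5 nM GALK, 100 uM galactose and 35 uM ATP at pH8.0.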

[11] = biological target: phosphoglycerate mutase (Leishmania major) (UniProt Q4Q090); experiment: qHTS Validation Assay to Find Inhibitors of Phosphoglycerate Mutase (AID 504548); settings: biochemical enzyme activity; Potency: inhibition qHTS; series mostly up to 57.5 µM; note: potency is the fitted concentration of half-maximal effect
Chain of phosphoglycerate mutase (Leishmania major) (Q4Q090 1-553): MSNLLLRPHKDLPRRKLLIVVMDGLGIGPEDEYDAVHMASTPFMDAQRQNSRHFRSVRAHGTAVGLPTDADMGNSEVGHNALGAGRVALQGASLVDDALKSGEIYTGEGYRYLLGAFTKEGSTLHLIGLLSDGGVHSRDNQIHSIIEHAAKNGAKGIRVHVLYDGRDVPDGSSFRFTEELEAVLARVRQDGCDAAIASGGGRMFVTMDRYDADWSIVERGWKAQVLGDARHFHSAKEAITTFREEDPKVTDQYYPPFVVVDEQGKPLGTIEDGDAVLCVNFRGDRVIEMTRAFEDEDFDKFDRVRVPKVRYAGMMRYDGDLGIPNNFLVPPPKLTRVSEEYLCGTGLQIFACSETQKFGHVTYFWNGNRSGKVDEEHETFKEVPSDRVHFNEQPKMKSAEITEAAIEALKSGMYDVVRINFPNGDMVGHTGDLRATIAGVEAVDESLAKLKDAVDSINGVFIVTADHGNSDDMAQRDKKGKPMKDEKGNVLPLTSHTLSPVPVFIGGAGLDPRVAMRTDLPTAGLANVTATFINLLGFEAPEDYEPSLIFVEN
Summary of the method: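 L. major PGAM (1.25nM final) was added to substrate buffer and pinned compound, incubated 45 minutes at room temperature, then Kinase-GloPlus added; luminescence read after 10 minutes. Buffer: 100 mM TEA pH 7.6, 5 mM MgCl2, 0.01% Tween-20.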

[12] = biological target: Phosphoglycerate kinase, glycosomal (Trypanosoma brucei brucei) (UniProt P07378); experiment: qHTS Validation Assay to Find Inhibitors of Phosphoglycerate Kinase (AID 504547); settings: enzymatic PGK inhibition, coupled luminescence read-out; series mostly up to 57.5 µM;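 note: control wells lack PGK and mark full inhibition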
Chain of Phosphoglycerate kinase, glycosomal (Trypanosoma brucei brucei) (P07378 whole entry, looked up): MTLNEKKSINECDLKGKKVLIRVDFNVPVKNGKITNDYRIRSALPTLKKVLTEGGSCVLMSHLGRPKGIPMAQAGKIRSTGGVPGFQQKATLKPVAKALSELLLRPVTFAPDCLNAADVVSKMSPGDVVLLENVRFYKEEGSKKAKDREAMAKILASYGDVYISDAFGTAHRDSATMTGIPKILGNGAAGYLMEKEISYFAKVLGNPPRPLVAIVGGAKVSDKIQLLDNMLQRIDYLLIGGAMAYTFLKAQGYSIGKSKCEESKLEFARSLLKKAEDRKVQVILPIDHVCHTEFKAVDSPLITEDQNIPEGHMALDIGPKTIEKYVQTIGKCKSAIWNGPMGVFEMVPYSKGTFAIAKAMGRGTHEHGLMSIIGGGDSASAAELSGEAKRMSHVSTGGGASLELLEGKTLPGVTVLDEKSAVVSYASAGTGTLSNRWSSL
Summary of the method: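 Inhibition of the enzyme is judged by a Kinase-Glo Plus luminescent signal following a one-hour incubation at room temperature. Because 1,3-BPG is unstable, it is made in situ by GAPDH at 100nM final; no-PGK wells define the baseline.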

[13] = biological target: DNA dC->dU-editing enzyme APOBEC-3G (Homo sapiens) (UniProt Q9HC16); experiment: qHTS for inhibitors of Vif-A3G interactions: Validation (AID 588379); settings: Vif-A3G protein interaction assay; series mostly up to 46.1 µM; note: 0% is about no effect
Chain of DNA dC->dU-editing enzyme APOBEC-3G (Homo sapiens) (Q9HC16 whole entry, looked up): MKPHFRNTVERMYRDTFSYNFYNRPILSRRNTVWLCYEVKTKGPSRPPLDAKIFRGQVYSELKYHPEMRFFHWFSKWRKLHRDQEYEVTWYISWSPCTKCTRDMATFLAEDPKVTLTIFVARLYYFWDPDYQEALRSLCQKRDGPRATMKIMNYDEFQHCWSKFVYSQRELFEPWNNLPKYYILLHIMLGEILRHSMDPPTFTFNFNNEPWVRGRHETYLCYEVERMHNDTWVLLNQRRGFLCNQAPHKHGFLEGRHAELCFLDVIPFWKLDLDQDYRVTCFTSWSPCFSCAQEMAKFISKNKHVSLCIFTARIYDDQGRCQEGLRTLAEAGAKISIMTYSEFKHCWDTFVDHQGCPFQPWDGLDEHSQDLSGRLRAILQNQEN
Summary of the method: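 HeLa cells stably expressing Vif and A3G-eYFP, 700 cells/well, incubated overnight at 37 deg C, then exposed to compound overnight at 37 deg C. Inhibition of Vif-mediated degradation read as increased yellow fluorescence (Ex 488/Em 500-530) by laser-scanning cytometry.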

O=C1C=CC(=O)C=C1
-5.52%: viability change [2]
inactive: activation [1] 0.5% | Potency [2] | Potency [3] | Potency [4] | outcome [5] | Potency [6] | Potency [7] | Potency [8]

N[C@@]1(C(=O)O)CC[C@@H](C(=O)O)C1
4.39%: viability change [2]
inactive: activation [1] -0.25% | Potency [2] | outcome [9] | outcome [10] | Potency [3] | Potency [4] | Potency [11] | outcome [5] | Potency [6] | Potency [7] | Potency [8]

N[C@@H](CCl)C(=O)O
inactive: activation [1] 1.31% | Potency [2] | outcome [9] | outcome [10] | Potency [3] | Potency [4] | outcome [5] | Potency [6] | Potency [7] | Potency [8]
4.83%: viability change [2]

CCS(=O)(=O)Nc1cccc(C(=C2CCCCC2)c2cnc[nH]2)c1
1.78%: viability change [2]
inactive: activation [1] -5.69% | Potency [2] | outcome [9] | outcome [10] | Potency [3] | Potency [4] | outcome [5] | Potency [6] | Potency [7] | Potency [8]

NC(=O)c1ccc(OCC(O)CN2CC=C(c3ccc(F)cc3)CC2)cc1 (stereo not given)
inactive: activation [1] 4.62% | Potency [2] | outcome [9] | outcome [10] | Potency [3] | Potency [4] | outcome [5] | Potency [6] | Potency [7] | Potency [8]
16.7%: viability change [2]

COc1ccc2[nH]c3c(c2c1)CCNC3
inactive: activation [1] 1.56% | outcome [9] | outcome [10] | Potency [3] | Potency [4] | Potency [12] | Potency [11] | outcome [5] | Potency [6] | Potency [7]

CCCn1c(=O)c2[nH]c(C3CCCC3)nc2n(CCCOC(=O)c2ccc(S(=O)(=O)F)cc2)c1=O
inactive: activation [1] -5.75% | outcome [9] | outcome [10] | Potency [3] | Potency [4] | Potency [12] | Potency [11] | outcome [5] | Potency [6] | Potency [7] | Potency [8]

O=c1c2ccccc2[se]n1-c1ccccc1
inactive: activation [1] 3.06% | Potency [2] | outcome [9] | outcome [10] | Potency [4] | Potency [12] | outcome [5] | Potency [6] | Potency [8]
3.13%: viability change [2]
active: Potency [11] 7.57 µM

c1ccc2c(N3CCNCC3)cccc2c1
3.18%: viability change [2]
inactive: activation [1] 1.75% | Potency [2] | outcome [9] | outcome [10] | Potency [3] | Potency [4] | outcome [5] | Potency [6] | Potency [7]

C[Se]C[C@H](N)C(=O)O
inactive: activation [1] 0.188% | outcome [9] | outcome [10] | Potency [3] | Potency [4] | Potency [12] | Potency [11] | outcome [5] | Potency [6] | Potency [7]

CCCN(CCC)[C@@H]1CCc2cccc(O)c2C1
-3.45%: viability change [2]
inactive: activation [1] 0.5% | Potency [2] | outcome [9] | outcome [10] | Potency [3] | Potency [4] | Potency [11] | outcome [5] | Potency [6] | Potency [7] | Potency [8] | outcome [13]

CCCN(CCC)C1CCc2cccc(O)c2C1 (stereo not given)
inactive: activation [1] 1.12% | Potency [2] | outcome [9] | outcome [10] | Potency [3] | outcome [5] | Potency [6] | Potency [7] | Potency [8]
4.06%: viability change [2]

COc1cc(CC(C)N)c(OC)cc1I (stereo not given)
-12.3%: viability change [2]
inactive: activation [1] 0.562% | Potency [2] | outcome [9] | outcome [10] | Potency [3] | Potency [4] | outcome [5] | Potency [6]

COc1ccc2c(c1)[C@@]13CCCC[C@H]1[C@@H](C2)NCC3
inactive: activation [1] 0.0625% | outcome [9] | outcome [10] | Potency [3] | Potency [4] | Potency [12] | Potency [11] | outcome [5] | Potency [7]

CN(N=O)c1ccc(O)c(O)c1
inactive: activation [1] -0.438% | Potency [2] | outcome [9] | outcome [10] | Potency [3] | outcome [5] | Potency [7] | Potency [8]
active: Potency [4] 4.78 µM | Potency [6] 22.4 µM
0.531%: viability change [2]

Clc1cc(I)cc(Cl)c1NC1=NCCN1
inactive: activation [1] 1.69% | outcome [9] | outcome [10] | Potency [3] | Potency [4] | Potency [12] | outcome [5] | Potency [6] | Potency [7] | Potency [8]

CCCCCCCCCCCCCC(=O)O[C@@H]1[C@@H](C)[C@@]2(O)[C@@H](C=C(CO)C[C@@]3(O)C(=O)C(C)=C[C@@H]23)C2C(C)(C)[C@@]21OC(C)=O (stereo not given in full)
-19.6%: viability change [2]
inactive: activation [1] 0.75% | Potency [2] | outcome [10] | Potency [3] | Potency [4] | Potency [12] | Potency [11] | outcome [5] | Potency [7] | Potency [8]

C[C@@H]1O[C@H](C[N+](C)(C)C)CS1
inactive: activation [1] 11.2% | outcome [9] | outcome [10] | Potency [3] | Potency [4] | Potency [12] | Potency [11] | outcome [5] | Potency [6] | Potency [7] | Potency [8]

CC(N)Cc1c[nH]c2ccc(OCc3cccs3)cc12 (stereo not given)
active: Potency [8] 28.2 µM
-4.81%: viability change [2]
inactive: activation [1] 3.5% | Potency [2] | outcome [9] | outcome [10] | Potency [3] | Potency [12] | Potency [11] | outcome [5] | Potency [6]

O=[N+]([O-])c1ccc2nc(N3CCNCC3)ccc2c1
inactive: activation [1] 1.44% | outcome [9] | outcome [10] | Potency [3] | Potency [4] | Potency [12] | Potency [11] | outcome [5] | Potency [6]

CC(N)[C@H](O)c1ccc(O)c(O)c1 (stereo not given in full)
active: Potency [4] 13.5 µM
-3.08%: viability change [2]
inactive: activation [1] 1.12% | Potency [2] | outcome [9] | outcome [10] | Potency [3] | outcome [5] | Potency [6] | Potency [7] | Potency [8]

CCN(CCCl)Cc1ccccc1Br
inactive: activation [1] -8% | outcome [9] | outcome [10] | Potency [3] | Potency [4] | outcome [5] | Potency [6] | Potency [7] | Potency [8]
